A selection: hits, their analogues and other compounds. The true share with any hit is near 12%.
BAZ2B inh: blocks human BAZ2B; hit rate 4.4% among 360,000; Q9UIF8; Potency, µM (highest dose often 114 µM), for the others: at the highest dose activity change, negative = inhibition, most hits filed as inhibitors; AID 504333; AlphaScreen BAZ2B-H3K14Ac peptide displacement; also: % is scaled to controls: 0 for no effect and ±100 for the full control effect; nearly all actives have a fitted effect of over 60% in size
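AlphaScreen displacement: compounds (up to 110uM) incubated 30 min at room temperature with a preformed 50 nM BAZ2B/50 nM biotinylated H3K14Ac peptide complex in PBS pH 7.4 with Tween-20. Donor and acceptor beads at 10 ug/mL final added, 20 min light-protected before reading.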
L3MBTL1 inh: blocks human L3MBTL1. Potency, µM (highest dose often 57.1 µM), without a hit: top-dose activity, negative = inhibition, hits mostly inhibitors. Q9Y468. AlphaScreen L3MBTL1–H3K9me1 peptide binding. hit rate 0.66% among 230,000; also: % is scaled to controls: 0 for no effect and ±100 for the full control effect; nearly all actives have a fitted effect of over 60% in size
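Read-out is AlphaScreen signal from streptavidin donor and nickel chelate acceptor beads (10 ug/mL final each) bridging L3MBTL1 (50 nM) and biotinylated K9-monomethylated H3(1-15) peptide (75 nM), after 30 min compound exposure at room temperature.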
G9a block: inhibitors of human histone lysine methyltransferase G9a; Q96KQ7; G9a H3K9 monomethylation, AlphaScreen, 2 h; Potency, µM (doses to about 102 µM), inactives show at the top dose activity, negative = inhibition, hits mostly inhibitors; hit rate 8.8% among 350,000; AID 504332; also: % is scaled to controls: 0 for no effect and ±100 for the full control effect; nearly all actives have a fitted effect of over 75% in size
Target sequence (Q96KQ7 913-1193 limits assumed): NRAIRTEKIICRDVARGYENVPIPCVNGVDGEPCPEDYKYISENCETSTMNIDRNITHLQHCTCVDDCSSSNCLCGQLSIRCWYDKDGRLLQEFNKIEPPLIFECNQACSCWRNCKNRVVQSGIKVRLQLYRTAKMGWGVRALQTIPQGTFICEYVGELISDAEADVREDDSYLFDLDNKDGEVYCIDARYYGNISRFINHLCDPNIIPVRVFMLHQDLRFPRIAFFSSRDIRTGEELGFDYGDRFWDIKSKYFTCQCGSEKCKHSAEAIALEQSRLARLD
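Readings reflect AlphaScreen signal from monomethyl-H3K9 antibody detection. HMT at 20 nM; substrate b-H3K9 500 nM; cofactor SAM 20 uM; 2 h RT reaction; compounds tested as titrations in qHTS with 15 min preincubation.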
Sfp inh: inhibitors of Bacillus subtilis Sfp phosphopantetheinyl transferase; Biochemical Sfp PPTase activity, qHTS; AID 1490; Q9F4F7; Potency, µM, inactives show largest response in the series, negative = inhibition, actives largely listed as inhibitors; hit rate 3.5% among 310,000;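 also: the enzyme is Sfp with the accession as filed and its product quenches rhodamine fluorescence; 0% = enzyme reaction without inhibitor and -100% = no enzyme wells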
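Fluorescence-quenching assay with 15 nM Sfp, 5 uM rhodamine-CoA and 12.5 uM BHQ-2-labelled ybbR peptide in pH 7.6 Hepes/MgCl2 buffer. Enzyme was pre-incubated with compound for 15 min at room temperature. Rate was taken from the 30-min fluorescence change (525/598 nm).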
JMJD2A Tudor inh: inhibitors of human JMJD2A Tudor domain | O75164 | hit rate 4.4% among 390,000 | AlphaScreen JMJD2A-Tudor / H3K4me3 peptide binding | Potency, µM (series often up to 114 µM), for inactives: at the highest dose activity change, negative = inhibition, actives largely listed as inhibitors; also: % is scaled to controls: 0 for no effect and ±100 for the full control effect; nearly all actives have a fitted effect of over 50% in size
HP1b chromo inh: inhibitors of HP1-beta chromodomain binding to methylated histone tails; AID 540317; AlphaScreen HP1-beta / biotin-H3K9me3 peptide binding; Potency, µM (series often up to 114 µM), without a hit: top-dose activity change, negative = inhibition, actives largely listed as inhibitors; hit rate 0.56% among 390,000; P83916; also: nearly all actives have a fitted effect of over 70% in size
Target sequence (P83916 whole entry, looked up): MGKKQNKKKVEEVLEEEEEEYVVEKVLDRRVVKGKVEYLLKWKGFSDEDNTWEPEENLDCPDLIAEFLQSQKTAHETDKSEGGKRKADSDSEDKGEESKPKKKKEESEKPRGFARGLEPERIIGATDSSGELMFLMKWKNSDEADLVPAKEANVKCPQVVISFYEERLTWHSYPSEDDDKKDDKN
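HP1-beta protein (50 nM final) preincubated 30 min at room temperature with biotinylated H3(1-18)K9me3 peptide (50 nM) in PBS pH 7.4, 0.01% Tween-20, then compound added for 30 min. AlphaScreen streptavidin donor/nickel chelate acceptor beads (10 ug/mL final), 30 min dark, luminescence read.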
The depositor's hits bear a star; ? = inconclusive; · = no result given; [ ] = dose if it differs, or a comment. Calls follow the shape of the dose curve; as a rule, active = well fitted curve in the direction sought with a large enough effect; inconclusive = small, poorly fitted or top-dose-only effect, or another doubt; inactive = no such curve, though single readings can be large; an effect the other way counts as inactive or inconclusive. Potency is read from the fitted curve at half-maximal effect.

SMILES	BAZ2B inh	L3MBTL1 inh	G9a block	Sfp inh	JMJD2A Tudor inh	HP1b chromo inh
CC1CCc2nc(/C(C#N)=C/c3ccncc3)sc2C1 (stereo unspecified)	-20%	5%	3%	-24%	8%	40%
COc1ccc2c(c1)C(=O)[C@H](OC(=O)NS(=O)(=O)c1ccc(F)cc1)[C@@H](c1ccc(OC)c(Br)c1)O2	·	·	·	-17%	·	·
CCCCn1c(-c2csc3ccccc23)n[nH]c1=S	-2%	·	1.4µM*	3%	?	22%
COc1ccccc1NC(=O)C1=C(C)Nc2nc(SCc3ccccc3F)nn2C1c1cccnc1 (stereo unspecified)	-29%	·	-12%[59 µM]	·	-10%	16%
Cc1ccc(OCC(=O)NCCCNC(=O)c2ccccn2)cc1C	0%	·	6%	6%	-5%	20%
COc1cccc(-c2ccc(-c3noc(-c4cccs4)n3)c(OC)n2)c1	2%	·	1.3µM*	?	28%	12%
O=C(O)/C=C/C(=O)Nc1ccc(C2(c3ccc(NC(=O)/C=C/C(=O)O)cc3)c3ccccc3-c3ccccc32)cc1	50µM*	-18%	·	-9%	-35%	17%
Cc1ccc(N2C(=O)c3ccccc3C2=O)cc1	-10%	·	·	10%	0%	21%
Cc1ccc(-c2ccccc2)n1-c1cccc(C(=O)O)c1	-35%	-9%	50µM*	-20%	?	-6%
O=C(O)c1cc(-c2ccc(/C=N/Nc3ccc(Cl)cc3)o2)ccc1Cl	-34%	-10%	?	-21%	?	-2%
CCOc1ccc(NC(=S)NC(=O)/C=C/c2ccc(OC)c(OC)c2)c([N+](=O)[O-])c1	-31%[57.1 µM]	-2%	50µM*	50µM*	?	-25%
COc1cccc(CNC(=O)c2cccc(N3CCCS3(=O)=O)c2)c1	2%	·	-13%[59 µM]	·	-7%	22%
O=C(CSc1ccc(Br)c2cccc(Cl)c12)Nc1ccc(S(=O)(=O)Nc2nccs2)cc1	-38%	-16%	32µM*	24%	?	-12%
C[C@@H]1OC2C3=C(C(=O)[C@H]4O[C@@H]4[C@H]3O)[C@@H]1[C@H]1[C@H](C)OC=C3[C@H](O)[C@H]4O[C@H]4/C(=N\OCc4ccccc4)[C@@]321	·	·	·	5%	·	·
O=C(O)CN1C(=O)/C(=C\c2cc(Br)ccc2OCc2ccc(Cl)cc2Cl)SC1=S	25µM*	·	40%[0.501 µM]	?	20µM*	?
COc1ccc(/C=N/NC(=O)c2cccc(S(=O)(=O)N3CCCC3)c2)cc1O	1%	-2%	23%[12.7 µM]	·	-21%	34%
Cc1cc(C)n(-c2nc(SCCN(C)C)c3c4c(sc3n2)CCCC4)n1	?	-7%	·	-18%	56µM*	2%
CCc1nn(C(C)C(=O)NC(C)CCc2ccco2)c(=O)c2cc3occc3n12 (stereo unspecified)	-6%	-8%	-9%[12.7 µM]	79µM*	-29%	12%
COc1cc(OC)cc(C(=O)NCCc2csc(-c3cccc(C)c3)n2)c1	3%	·	20%[59 µM]	·	-1%	31%[57 µM]
CCOC(=O)c1nnc(-c2ccccc2)nc1NCc1ccc(Cl)cc1	-34%	1%	24%[59 µM]	50µM*	2%	-4%
O=S(=O)(c1cccc2ccccc12)N1CCN(c2nc(-c3cccs3)nc3ccccc23)CC1	·	·	·	·	-15%	33%
O=[N+]([O-])c1ccc(N=Nc2c(Cl)cc(O)cc2Cl)cc1	8.9µM*	·	10µM*	5%	11µM*	13µM*
Cc1oc(-c2ccc3ccccc3c2)nc1CN(C)C(C)c1ccncn1 (stereo unspecified)	-30%	?	?	22µM*	?	-6%
COc1ccc(CN(C)CCc2ccccn2)cc1OC	32µM*	-27%	3.2µM*	50µM*	35µM*	-46%
O=C1C=CC(=O)N1Cc1ccccc1	?	·	1.8µM*	18µM*	25µM*	?
SMILES	BAZ2B inh	L3MBTL1 inh	G9a block	Sfp inh	JMJD2A Tudor inh	HP1b chromo inh
NC(=O)C1(N2CCCCC2)CCN(C(=S)Nc2ccc(S(N)(=O)=O)cc2)CC1	-12%	7%	·	4µM*	-14%	4%
COc1ccc(CCC(C)NC2CCCCCCC2)cc1 (stereo unspecified)	13%	-1%	·	10%	-17%	54%
COc1ccc(-n2nnnc2-c2ccc(S(C)(=O)=O)cc2Cl)cc1	5%	·	-8%[2.33 µM]	9%	-9%	56%
Cc1ccc2nsnc2c1S(=O)(=O)Nc1cccc2cccnc12	·	·	·	0%	?	·
Cc1csc(NC(=O)c2ccc(OCC3CCCO3)cc2)n1 (stereo unspecified)	-20%	·	-7%[59 µM]	17%	0%	18%
Cc1cc(C)nc(NC(=S)NC(=O)c2ccccc2)n1	12%	-3%	19%	10%	?	23%
COc1cc(NS(=O)(=O)c2ccc(NC(=O)COc3cccc(C)c3)cc2)nc(OC)n1	1%	·	25µM*	-22%	-14%	4%
CCN(CCCNC(=O)c1ccc(Sc2ccc(F)cc2)c(NC(C)=O)c1)c1ccccc1	?	·	?	·	56µM*	-3%
CC(C)c1ccc(OCC(O)CN2CCN(c3ccccc3)CC2)cc1 (stereo unspecified)	56µM*	·	?	-2%	-36%	-6%
O=C(N=C1c2ccccc2CN1c1ccc(F)c(F)c1)c1cccnc1	-10%	-24%	-30%	-9%	-14%	37%
O=[N+]([O-])c1ccccc1-c1ccc(C(=S)N2CCCCC2)o1	25µM*	?	20µM*	25µM*	45µM*	50µM*
CN(C)c1ccc(/C=N/N=C/c2ccccc2O)cc1	-10%	-2%	?	2%	3%	31%
CCOC(=O)C1CCCN(C(=O)c2cc(S(=O)(=O)Nc3ccccc3OC)ccc2C)C1 (stereo unspecified)	-1%	3%	1%	23%	-18%	43%
Cc1nn(CCC#N)c2nc(-c3ccccc3)cc(C(F)(F)F)c12	12%	6%	6%	-12%	3%	37%
O=C(C1CCN(Cc2ccccc2O)CC1)N1CCN(Cc2ccc3c(c2)OCO3)CC1	?	·	6.3µM*	-8%	2.8µM*	?
COC(=O)c1ccc(COc2ccccc2/C=C/C(=O)c2ccc(OCC(=O)O)cc2)cc1	?	·	50µM*	?	-23%	-3%
O=C(c1ccncc1)N1N=C(c2ccc(Cl)cc2)CC1c1ccccc1O (stereo unspecified)	?	·	20µM*	-82%	?	-11%
O=C(O)/C(=C\c1ccco1)NC(=O)c1cccc2ccccc12	?	?	·	79µM*	89µM*	-11%
CC1=C(C(=O)OC(C)C)C(c2ccc(Br)s2)NC(=O)N1 (stereo unspecified)	?	·	-4%	3%	-7%	47%
c1ccc2c(c1)ncn2CCn1cnc2ccccc21	13%	1%	9%[59 µM]	-8%	12%[57.1 µM]	53%
COc1ccc(CCN2C(=O)CC(Nc3ccc(N4CCOCC4)cc3)C2=O)cc1OC (stereo unspecified)	45µM*	·	14µM*	-3%	?	-10%
